High-throughput results: PubChem, National Center for Advancing Translational Sciences (NCATS)
Only some compounds are listed: those with a hit (about 1.1% of all), similar ones and a draw of the others.
RXFP1 ag: agonists of human relaxin receptor RXFP1; Q9HBX9; 370,000 compounds, 0.3% hits; HEK293T-RXFP1 cAMP TR-FRET, 30 min; response scale: percent of porcine relaxin response, buffer zero; AID 2676; Potency, µM (top dose mostly 57.5 µM), without a hit: at the top dose activation, usual class: activators; further: potency means the concentration at half of the fitted maximal effect; on the % scale 0 is the no-effect control and ±100 the full control effect; nearly all actives have a fitted effect of over 60% in size
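HEK293T cells stably expressing RXFP1 were pretreated with the PDE4 inhibitor Ro 20174, exposed to compounds for 30 min at 37C, lysed, and cAMP was read by TR-FRET. Data normalized to buffer (basal) and 29 nM porcine relaxin (100%).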
Integrin act MD: integrin-mediated muscular dystrophy alleviation activation | 350,000 compounds, 0.064% hits | Potency, µM (series often up to 38.3 µM), for inactives: at the top dose activation, usual class: activators | alpha7betagal myoblasts, beta-gal FDG fluorescence, 48 h;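 further: potency means the concentration at half of the fitted maximal effect; 100% = response of the positive control SU9516; nearly all actives have a fitted effect of over 60% in size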
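alpha7betagal+/- myoblasts (passage 13, 250/well) treated 48 h at 37C with compounds at 1:260 dilution of DMSO stock. Lysed, then beta-galactosidase activity read as FDG fluorescence (ex 480/em 540) after 30 min, with pre-read for autofluorescence.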
ASM inhibitor: human S-ASM enzyme inhibition. Potency, µM (highest dose often 57.5 µM), for inactives: at the top dose activity change, negative = inhibition, usual class: inhibitors. P17405. 340,000 compounds, 0.006% hits. placental ASM, HMU-PC fluorogenic substrate, 60 min; further: potency means the concentration at half of the fitted maximal effect
Target sequence (P17405 47-631 limits assumed): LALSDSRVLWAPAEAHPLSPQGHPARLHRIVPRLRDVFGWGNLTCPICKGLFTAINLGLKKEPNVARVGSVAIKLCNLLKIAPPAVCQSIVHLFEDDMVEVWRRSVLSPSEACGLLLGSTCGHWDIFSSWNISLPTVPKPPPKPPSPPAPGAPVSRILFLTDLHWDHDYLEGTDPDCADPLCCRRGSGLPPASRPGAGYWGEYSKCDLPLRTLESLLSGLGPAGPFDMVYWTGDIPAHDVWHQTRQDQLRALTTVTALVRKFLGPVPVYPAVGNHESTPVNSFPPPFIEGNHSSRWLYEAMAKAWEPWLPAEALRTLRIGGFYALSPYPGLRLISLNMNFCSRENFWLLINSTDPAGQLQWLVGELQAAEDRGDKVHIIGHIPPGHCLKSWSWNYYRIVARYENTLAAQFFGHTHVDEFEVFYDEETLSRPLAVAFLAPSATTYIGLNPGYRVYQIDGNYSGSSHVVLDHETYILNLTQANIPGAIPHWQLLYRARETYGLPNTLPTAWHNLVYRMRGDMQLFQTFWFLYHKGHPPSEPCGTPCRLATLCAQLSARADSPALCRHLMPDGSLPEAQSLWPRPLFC
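Fluorogenic HMU-PC substrate (9 uM final) is turned over by placental ASM in 60 min at 37 C after a 10 min compound preincubation. Reaction ended by alkaline stop (pH 10), with fluorescence read at 386/447 nm.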
gsp agonist: agonists of gsp mutant (McCune-Albright syndrome); 340,000 compounds, 0.13% hits; Potency, µM (highest dose often 76.9 µM), inactives show at the top dose activation (cAMP increase), actives largely listed as activators; gsp mutant cells, cAMP HTRF, 30 min; AID 624287; active means well fitted activation curve with a large enough effect; inconclusive means small, poorly fitted or top-dose-only effect, or another doubt; inactive means no such curve, though single readings can be large or run the other way; cell line not stated here;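 further: phosphodiesterase inhibitor Ro 20-1724 added with compounds to block cAMP breakdown; potency means the concentration at half of the fitted maximal effect; nearly all actives have a fitted effect of over 60% in size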
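Cells stably selected in G418 were plated at 2000/well, grown 16-24 hr, then given compounds in DMSO with the PDE inhibitor […] (300 uM solution added) for 30 min at 37C; cAMP was read by HTRF.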
RXFP1 antag: blocks the human relaxin receptor RXFP1 | AID 1259400 | 350,000 compounds, 0.59% hits | activity change, negative = inhibition, % at 57.5 µM | Q9HBX9 | HEK293-RXFP1, relaxin-stimulated cAMP HTRF, 30 min; active compounds read low;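 active means activity change of -60% or lower, but not beyond a set lower limit; inconclusive means change between -60% and -40%, or beyond the set limit; inactive means change above -40%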; further: on the % scale 0 is the no-effect control and ±100 the full control effect
gsp antag: antagonists of gsp mutant (McCune-Albright syndrome) | gsp-mutant cells, cAMP HTRF, 30 min | Potency, µM (titrated, usually from 76.9 µM), for the others: top-dose activity change, negative = inhibition, hits mostly inhibitors | 340,000 compounds, 0.4% hits | AID 624288; calls by dose curve; cell line not stated here;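 further: intracellular cAMP measured with PDE inhibitor Ro 20-1724 present during compound exposure; potency means the concentration at half of the fitted maximal effect; on the % scale 0 is the no-effect control and ±100 the full control effect; nearly all actives have a fitted effect of over 65% in size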
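HTRF cAMP read-out (cAMP-d2 plus anti-cAMP antibody-K in lysis buffer, 30 min RT). Before lysis, cells are exposed to compounds with […] for 30 min at 37C in DPBS containing Ca/Mg, BSA and Tween 20.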
* marks the source's active call; other numbers are inactive results; ? = inconclusive; . = no result shown; [ ] = remark or other dose. Unless noted, the call rests on the fitted dose curve; in most records, active means well fitted curve in the direction sought with a large enough effect; inconclusive means small, poorly fitted or top-dose-only effect, or another doubt; inactive means no such curve, though single readings can be large; an effect the other way counts as inactive or inconclusive.

SMILES	RXFP1 ag	Integrin act MD	ASM inhibitor	gsp agonist	RXFP1 antag	gsp antag
O=C(CCCCN1CCCCC1)c1ccccc1	.	1%	2%	0%	6	9%
COc1ccc(CCNC(=O)c2ccc(CS(=O)(=O)c3ccc(Cl)cc3)o2)cc1OC	-2%	23%	3%	-21%	6	40µM*
O=[N+]([O-])c1c(NCCCO)cc(Sc2nc3ccccc3s2)c2nonc12	-1%	-65%	-2%	-10%	-73*	9%
CC1CCC(C(C)C)C(OC(=O)Cn2c(-c3ccccc3)[n+](C)c3ccccc32)C1 (centres undefined)	0%	-9%	-1%	?	-71*	3%
CC1(C(=O)N/N=C/c2c(F)c(F)c(F)c(F)c2F)CC1(Cl)Cl (centres undefined)	.	-14%	-5%	-5%	-68*	-18%
CCOC(=O)CN1CCCC1=O	.	.	.	.	3	.
N#CC1=C2SCN(Cc3ccccc3)CN2C(=O)CC1c1ccc2c(c1)OCO2 (centres undefined)	0%	-12%	0%	-28%	-20	-7%
O=C(CCCN1C(=O)/C(=C/c2cccs2)SC1=S)Nc1cccc(O)c1	1%	0%	-24%	-14%	-30	45µM*
COc1cc(C2C(C#N)=C(C)NC(C)=C2C#N)cc(OC)c1OC	1%	-14%	8%	8.9µM*	0	11%
Cc1ccc(C(C(=O)NCC2CCCO2)N(C(=O)c2snc(C(N)=O)c2N)c2ccc(C)c(C)c2)o1 (centres undefined)	2%	-213%	491%	-3%[15.4 µM]	-76*	-25%
CC(=O)Oc1ccc2c(c1)CC[C@@H]1[C@@H]2CC[C@]2(C)[C@@H](O)CC[C@@H]12	.	.	.	.	-22	.
COc1ccc(-c2nnc(SCC(=O)Nc3ccc(C(C)=O)cc3)nc2-c2ccc(OC)cc2)cc1	1%	.	.	.	-2	.
CCC(=O)O[C@]1(C(=O)COC)[C@@H](C)C[C@H]2[C@@H]3CCC4=CC(=O)C=C[C@]4(C)C3(F)[C@@H](O)C[C@@]21C (some centres undefined)	.	.	.	.	-31	.
Cc1cccc(NC(=O)COc2cccc3c2CCN(C)C3=O)c1C	-2%	5%	-1%	0%[15.4 µM]	-3	-15%
CCCCn1c(SCC(=O)c2ccc(OCC)cc2)nc2cc(S(N)(=O)=O)ccc21	30%	-22%	-3%	-37%	-19	-13%
CCC(Sc1nc2cc3c(cc2c(=O)n1CCCC(=O)NCc1ccc(OC)cc1)OCO3)C(=O)NCCCOC (centres undefined)	0%	.	.	.	-77*	.
COc1cccc(N2CCN(C(=O)c3cccn3-c3nnc(N4CCCCC4)s3)CC2)c1	11%	.	.	.	-18	.
COc1ccc(CCNC(=O)Cn2c(=O)n(-c3ccc(F)cc3F)c(=O)c3sccc32)cc1OC	1%	-28%	1%	-17%[15.4 µM]	?	-28%
CCCc1nn2c(=O)cc(COC(=O)c3ccccc3NC(=O)COc3ccccc3F)nc2s1	15%	.	.	.	-7	.
CCCCOc1ccc(C(=O)NCC(=O)OCCCOC(=O)CNC(=O)c2ccc(OCCCC)cc2)cc1	.	-7%	.	-93%	-1	.
Cn1c(=O)c2c(nc(N3CCCCC3)n2CCCNC2=NCCCC2)n(C)c1=O	5%	-14%	-1%	13µM*	-2	21%
C[C@@H]1CN([C@@H](C)CO)C(=O)CCCn2nncc2CO[C@@H]1CN(C)C(=O)c1ccc(N2CCN(C)CC2)cc1	.	-9%	.	10µM*	6	.
N#C/C(=C1\SCC(c2ccccc2Cl)S1)n1ccnc1 (centres undefined)	.	.	.	.	17	.
CCNC(=S)N1CCN(c2nc(-c3cccc(OC)c3)cs2)CC1	0%	?	-6%	20%	-1	32µM*
O=C(NCc1ccccc1)c1nc(S(=O)(=O)Cc2ccc(F)cc2)ncc1Cl	0%	.	.	.	-116*	.
SMILES	RXFP1 ag	Integrin act MD	ASM inhibitor	gsp agonist	RXFP1 antag	gsp antag
CCOc1ccccc1NC(=O)c1cccc2c1C(=O)N(C1CCCCC1)C2	-1%	3.2µM*	-10%	-22%	3	10%
Cc1cccc(-c2nnc(SCC(=O)NCc3ccc4c(c3)OCO4)n2C)c1	3%	-22%	1%	-44%	-5	0%
CCN1CCCC1CNC(=O)c1ccc2c(c1)N(Cc1cccc(Cl)c1)C(=O)c1ccccc1S2(=O)=O (centres undefined)	-2%	-52%	0%	-26%	-25	7%
COc1cccc(N2CCN(S(=O)(=O)c3ccc(-n4cnnn4)cc3)CC2)c1	11%	11%	-4%	?	4	9%
O=[N+]([O-])c1ccc(Cl)c2c1C1C=CCC1C(c1ccccn1)N2 (centres undefined)	-2%	-7%	-7%	-4%[15.4 µM]	-118*	-12%
COc1nccc(NCc2ccccc2)c1C#N	.	10µM*	5%	?	7	4%
COC(=O)C(C)(C)ONC(=O)Nc1ccccc1Cl	0%	-9%	3%	-2%	-65*	-4%
COC(=O)Cc1ccc(NC(=O)c2ccc3c(c2)C(=O)N(Cc2cccnc2)C3=O)cc1	2%	0%	2%	-19%	4	-11%
COC(=O)c1ccc(O)cc1	6%	-1%	-3%	-9%[15.4 µM]	2	6%
Cc1nnc(N2C(=O)C(=O)/C(=C(/O)c3ccc4c(c3)OCCO4)C2c2cccc([N+](=O)[O-])c2)s1 (centres undefined)	.	14%	.	12%	1	.
COc1cccc(C(=O)Nc2ccc3nc(SCC(=O)N4CCOCC4)sc3c2)c1	-1%	.	.	.	-96*	.
O=C1C=C(c2ccccc2)C(=O)N1Nc1ccccc1	1%	-44%	-2%	-4%	-109*	16%
Cc1ccc(N(Cc2cccs2)C(=O)COc2cccc(C)c2)cc1	2%	.	.	.	.	.
O=C(Nc1ccc(F)cc1)Nc1ccc2snnc2c1	-2%	.	.	.	.	.
Cc1ccc(C(=O)Nc2ccc3c(c2)N(C)C(=O)c2ccccc2S3)cc1	0%	.	.	.	-31	.
Cc1ccc2nc(-c3cccc(SC4CCCCC4)c3)c(NCc3ccccc3)n2c1	.	-27%	314%	13%	.	?
CC(C)c1ccc(NC(=O)c2ccc3c(c2)C(=O)N(Cc2cccnc2)C3=O)cc1	-1%	12%	-19%	?	-12	35µM*
CC(C)c1ccc2oc(-c3ccc(NC(=O)c4cccc(Br)c4)cc3)nc2c1	0%	.	.	.	.	.
CCCCN(CC)C(=O)CSc1nc2n[nH]c(C)c2c(=N)n1-c1ccc(CC)cc1	3%	.	.	.	?	.
CN(c1cccc(NC(=O)c2ccc(N(C)S(=O)(=O)c3ccccc3)cc2)c1)S(C)(=O)=O	4%	-13%	0%	-28%	-6	25µM*
Cc1cccc(OCC(=O)N/N=C/c2ccc(N(C)C)cc2)c1	-1%	-19%	113%	21%	-102*	-13%
